Among the data in ChEMBL document CHEMBL4513216, “Probing the Open Global Health Chemical Diversity Library for Multistage-Active Starting Points for Next-Generation Antimalarials” (ACS Infect Dis, 2020) are INHIBITION values, retold here.

The whole screen tested about 69,000 compounds, of which about 8,600 (12%) showed an effect of 50% or more. This excerpt belongs to a sample that is enriched for strong results.

The test system of this experiment is Plasmodium berghei. The experiment can be described thus: Screen against P. berghei liver stage (PbLuc), transformed with Luciferase, at 10uM. It is filed as functional, HepG2. As to conditions: tested at 10 uM.
In the case of `CCN(CC)CCC(=O)N1CCc2c(nc(N(C)C)nc2N(C)C)C1`, the INHIBITION is on record as 30.1%. For `CCS(=O)(=O)N1Cc2cncn2CC(C(=O)NCC2CC2)C1` (configuration not stated) the value was 24%. For `Cc1nc(N)ncc1C(=O)N1CCCC(CCc2ccc(F)c(F)c2)C1` (configuration not stated) the value was 38.5%; for `CCc1cc(N(C)Cc2ccncn2)n2nccc2n1`, 10.4%.

`Cc1ccc(OCC2CCCN(CC3CCOCC3)C2)cc1` (configuration not stated): the INHIBITION came to 51.1%.

Turning to `Cc1cc(N2CCCC2c2nnc3n2CCCCC3)nc(C)n1` (configuration not stated), the INHIBITION stood at 23.6%.

As for `c1csc(CN2CCOCC3(CCN(C4CCOCC4)C3)C2)n1` (configuration not stated), the INHIBITION is 63.1%.

With `CS(=O)(=O)N1CCC(O)(Cn2c(C3CC3)nc3ccccc3c2=O)CC1`, the INHIBITION is listed as 38.1%.

With `Cc1n[nH]c(C2CN(CC(=O)NCc3sccc3C)CCO2)n1` (configuration not stated), the INHIBITION was found to be -7.36%. For the molecule `CCN(CCNC(=O)c1ccccc1OCCOC)C1CC1`, the INHIBITION is listed as 58.8%. With `CC(=O)NCC1(COc2cnccn2)C[C@@H](O)[C@@H](O)C1` (some centres not stated), the INHIBITION was found to be -3.52%. Turning to `CCS(=O)(=O)Nc1ccc2c(c1)OCC(C)(C)C(=O)N2C`, the INHIBITION was 25.8%.

`CCc1cc(N2CCC(NCCc3ccc(C)o3)CC2)nc(C)n1`: the INHIBITION is listed as 21.3%. The same measure for `Cc1cc(CN2CCCC2)cc(Oc2ccc3c(c2)CC(CN)O3)c1` (configuration not stated): 4.68%; for `CCCNC(=O)CN1CCOC(CC)C1` (configuration not stated): 61.3%; for `COCc1cncc2c1CCN(Cc1cnn(C)c1)C2`: -26.2%.

As for `COCC(=O)N1CCN(c2ccc(C(=O)OC)cc2)CC1C` (configuration not stated), the INHIBITION came out at -31.4%. The same measure for `COCCNc1nnc(-c2cnc(C)cn2)s1`: -54.1%; for `Cc1ccc(NC(=O)N2CCN(Cc3ccccn3)CC2)cc1Cl`: 42.1%. For `N#Cc1ccc(CN2CCN(c3ccncc3Cl)CC2=O)cc1` the value was 24.5%. As to `O=C(O)CCc1ccc(S(=O)(=O)Nc2cnn(CC3CC3)c2)cc1`, the INHIBITION was found to be 5.51%. Take `CN(Cc1cccnc1)C[C@@H]1OC[C@H]2CN(C(=O)C3CC3)CC[C@H]21`: the INHIBITION is given as 76.2%.

Turning to `CCN(CC)[C@@H]1CN(Cc2nccn2C)[C@@H]2CCCO[C@H]12`, the INHIBITION was 20.1%. For the molecule `CN(C)c1nccc(C2CCN(C(=O)CO)CC2)n1`, the INHIBITION was -37%.

In the case of `O=C(c1ccco1)N1CCCC2(CCN(c3nncs3)C2)C1` (configuration not stated), the INHIBITION was 56.6%.

Take `CC(C)c1nc(CN(C)Cc2ccc(O)c(C(=O)O)c2)cs1`: the INHIBITION turned out to be -14.1%. `CCCc1nc(C)c(C(=O)NCCNc2ncccn2)s1`: the INHIBITION is reported as 19.6%.

With `CC(C)CN1C(=O)c2ccc(C(=O)NCCc3c[nH]cn3)cc2C1=O`, the INHIBITION was found to be 24.5%.

As for `CC(C)c1ccccc1NC(=O)N1C[C@H]2CC[C@@H](C1)N(C)C2=O`, the INHIBITION is on record as -14.5%. Turning to `Cc1c(NC(C)C(C)C)cccc1C(=O)NCc1ccnn1C` (configuration not stated), the INHIBITION is listed as 62.7%. The same measure for `Cc1[nH]c2cc(C3CCN(C(=O)c4ccccn4)CC3)nn2c(=O)c1C`: 29.55%.

Consider `Cc1ccc(F)c(C(=O)N2CCC(Nc3ccc(C)nn3)CC2)c1`, for which the INHIBITION was -15.5%. The same measure for `Cn1cc(CC2CC(=O)N(Cc3ccc(Cl)cc3)C2=O)cn1` (configuration not stated): 8.12%. For `c1cc(-c2nc3c(c(NCCn4ccnn4)n2)CCNCC3)ccn1` the value was 72.1%; for `Cc1cnc2c(c1NCc1ccccn1)c(=O)n(C)c(=O)n2C`, 8.31%. For `Cc1ccc(S(=O)(=O)NC[C@H]2OC[C@@H](NCc3cccs3)[C@@H]2O)cc1` the value was 52.5%. Take `CCOCc1nnc2n1CCN(Cc1c(C)noc1C)CC2`: the INHIBITION is 30.3%.

As for `CN1CCN(C(=O)c2cnn(-c3ccccc3Cl)c2)CC1`, the INHIBITION came to 14.1%. Consider `CCS(=O)(=O)NC(CCSC)C(=O)Nc1ccc(C)cc1C` (configuration not stated), for which the INHIBITION was found to be 31.2%.

As for `c1cnnc(N2CCCC2CNCc2cccs2)c1` (configuration not stated), the INHIBITION is on record as 19.5%.

As to `Cc1nc(C)n(CC2CCCN2Cc2nc(-c3ccsc3)no2)n1` (configuration not stated), the INHIBITION is 46.8%.

In the case of `O=C(C[S+]([O-])Cc1ccc(Cl)cc1Cl)N1CCc2sccc2C1` (configuration not stated), the INHIBITION is 21.8%. The same measure for `COc1ccc(-c2csc3c2c(N)nc(=O)n3CCCN(C)C)cc1`: 60.1%; for `N#Cc1ccc(C(=O)NS(=O)(=O)c2ccc(C#N)c(Cl)c2)cc1`: 57.2%. For `CN(C(=O)c1ccc(C#N)cc1)C1CCN(c2ccccn2)CC1` the value was -39.5%; for `CC(C)CNC(=O)N1CC[C@@H]2CN(Cc3cccnc3)S(=O)(=O)[C@@H]2CC1`, 32.1%; for `Cc1occc1C(=O)N1CCCC2(CCN(CCN3CCCC3)C2=O)C1` (configuration not stated), 23.5%. Turning to `CC(OCC(F)(F)F)C(=O)N1CCCC1` (configuration not stated), the INHIBITION is given as -1.37%.

Consider `CC(CNC(=O)Nc1ccc(C#N)cc1)N1CCc2ccccc21` (configuration not stated), for which the INHIBITION is 40.1%. With `COC(=O)CNc1ccc(-c2nc(Cc3ccc(OC)cc3)no2)cn1`, the INHIBITION came out at 26.6%.

For `CC(C(=O)Nc1ccc(N2CCOCC2)nc1)n1cncn1` (configuration not stated), the INHIBITION worked out at 53%.

`N#Cc1ccnc(SCC2CN=C(N3CCOCC3)S2)c1` (configuration not stated): the INHIBITION is reported as 52.6%. For `CN(Cc1cccnc1)C1CCCN(Cc2noc(C3CC3)n2)C1` (configuration not stated) the value was 57.45%; for `O=C(COCC1CC1)Nc1ncccc1I`, -2.98%; for `Cc1noc(C)c1CC(=O)NCCc1cccs1`, -26.9%. The same measure for `Cc1ccc(-c2nc(CCNCc3ccncc3)co2)cc1`: 49.6%; for `CC(=O)N1CCO[C@@H]2CN(C(=O)c3ccc4ccccc4c3)CC[C@@H]2C1`: -57.1%; for `CC(C)(C)c1cnc(CN2CCC[C@H]2CO)o1`: 34.1%. The same measure for `CCN(CC1CN(CCc2ccccn2)CCO1)c1cccnn1` (configuration not stated): -14.2%; for `Cc1ccc(CN2C[C@@H]3C[C@H](C(=O)NCC4CC4)N(C)[C@@H]3C2)o1`: 16.1%; for `CCN1CC2(CC1=O)CN(C(=O)C(C)C)CCN(S(=O)(=O)CC)C2` (configuration not stated): 52.3%.

On to `Cc1cc(C)n(CC2CCN(CC(O)Cn3cccn3)CC2)n1` (configuration not stated), for which the INHIBITION worked out at -12.2%. On to `CN(C(=O)C1CCCC1)C(c1cccc(F)c1)c1ccccn1` (configuration not stated), for which the INHIBITION is given as 5.7%. For the molecule `O=C([C@@H]1C[C@@H]2CCN(C3CCOCC3)C[C@@H]2O1)N1CCCC1`, the INHIBITION is listed as -24.1%.

Regarding `CCc1cc(N2CCC(NC3CCOCC3)CC2)nc(N(C)C)n1`, the INHIBITION is given as 29.1%. For `Cn1ccc(C(=O)N2CCC3(CCN3c3ncccn3)C2)n1` (configuration not stated) the value was 22.6%. The same measure for `Cn1cc(C(=O)N2CCCC2c2noc(C3CC3)n2)c2ccccc21` (configuration not stated): 19.2%; for `CC(=O)N1Cc2nccn2CC(CNC(=O)c2cccnc2)C1` (configuration not stated): -48.4%.

As to `COCCC(=O)N1CCN(CC2CC2)c2ncccc2C1`, the INHIBITION was found to be 55.7%. For the molecule `Nc1cc(-c2cccc3c2CCNC3)ncn1`, the INHIBITION is on record as 28.7%.

With `Cc1ccc(CNCc2cccc3cccnc23)c(OC2CCOC2)c1` (configuration not stated), the INHIBITION amounted to -62.1%.

Turning to `Cn1cc(CN2CCCC23CCN(C(=O)c2ccccc2)CC3)cn1`, the INHIBITION came out at -9.18%.

As to `c1cnc(N2CCc3onc(CN4CCCC4)c3C2)cn1`, the INHIBITION is on record as 37.5%. The same measure for `CCN(Cc1cccc2c1OCO2)C(=O)C(C)c1cccnc1` (configuration not stated): 40.9%; for `Cc1cc(C(=O)NCCN2CCCCC2C)nn1C(C)(C)C` (configuration not stated): 52.7%. For `CCCc1nc(CNc2nc(C)nc3oc(C)nc23)cs1` the value was 50.8%; for `CCc1nnc(CN(CC)C(=O)C(C)n2ccnc2C(C)C)o1` (configuration not stated), 30.3%. Regarding `CN(C)CCn1c2c(ccc1=O)CCN(Cc1ccncc1)CC2`, the INHIBITION is listed as -7.24%. For `COc1ccccc1C(C)(C)NC(=O)NC1CCC(O)CC1` (configuration not stated), the INHIBITION turned out to be -30.3%. The same measure for `Nc1nccc(N2CCC(c3cc(Cc4ccccc4)n[nH]3)CC2)n1`: 78.8%; for `CC(Nc1nc(-c2ccccc2)nc2c1CCNCC2)c1cccnc1` (configuration not stated): 31.4%. `Cc1ccccc1CN1CCCC1c1cccc(Nc2nccs2)n1` (configuration not stated): the INHIBITION is 71.8%.

On to `O=S(=O)(c1ccccc1F)N1CCC(Oc2cccnn2)CC1`, for which the INHIBITION turned out to be 43.3%. For `CC(C)C(CNCc1cccc2c1OCO2)N1CCOCC1` (configuration not stated), the INHIBITION is 24.8%.

For `CCOCCCNC(=O)C(C)n1cc(Br)cn1` (configuration not stated), the INHIBITION is 5.05%. Regarding `CC(C)OCCC(=O)NCCC(=O)N1CCN(c2ccccn2)CC1`, the INHIBITION was 14.2%. Regarding `CCCC(O)CN1CC(C)(C)CN(C(=O)c2ccc(Cl)cc2)CC1=O` (configuration not stated), the INHIBITION is 46.4%.

On to `CN1CCOC[C@H]1c1nc(-c2cccc(F)c2)c[nH]1`, for which the INHIBITION is listed as 9.51%. On to `N#Cc1cccc(OCCN2CCCC2C(=O)NC2CC2)c1` (configuration not stated), for which the INHIBITION was -3.21%. As to `CC(=O)N1CCc2cc(C(=O)O)c(-c3ccsc3)nc2CC1`, the INHIBITION is listed as 11.3%. For `O=C(c1ncccn1)N1C[C@@H]2CN(Cc3cccnc3)CCO[C@@H]2C1` the value was -1.26%. Regarding `Cc1nc2cc(O)nn2c(C)c1CCC(=O)N(C)CCC(C)C`, the INHIBITION was found to be -57.5%. For `Cc1c(C(=O)N(C)c2ccccc2)cccc1N(C)S(C)(=O)=O` the value was 22.07%; for `Cc1ccccc1C1(C(=O)NCCN2CCC(C)CC2)CCOCC1`, 55.1%; for `Cn1ccnc1CNC(=O)N(CCCO)C1CCCc2ccccc21` (configuration not stated), -17.4%. `COc1ccccc1OC1CN(C(=O)Cc2c(C)nc(N)nc2C)C1`: the INHIBITION is on record as 1.71%.

`O=C(c1ccnnc1)N1C[C@@H](OCc2cccnc2)[C@H]2OCCC[C@H]21`: the INHIBITION is recorded as 37.1%. On to `COc1cccc(CC2CN(C3CCC3)CCO2)c1` (configuration not stated), for which the INHIBITION is given as 25.8%. For `CC(C)c1noc(C2CCCN2S(=O)(=O)N2CCCCCC2)n1` (configuration not stated) the value was -31.7%. For `Cn1nccc1C(=O)N1Cc2cc(Cl)ccc2OC2(CCOCC2)C1` the value was -0.902%; for `CN(C)c1ccc(C(=O)NCCCNc2ccc(C(F)(F)F)cn2)cc1`, 38.95%. Turning to `CNc1cc(C)nc(C2COCCN2CCc2ccc(F)cc2)n1` (configuration not stated), the INHIBITION was determined as 19.6%. Regarding `Cc1nnc(NC(=O)CN(C)C2CCCN(c3cccnn3)C2)s1` (configuration not stated), the INHIBITION is 12.7%. Turning to `Cc1cnn(CC2CCCCN2C(=O)Cc2cccc(F)c2)c1` (configuration not stated), the INHIBITION was 35.9%. The same measure for `c1cncc(CN2CCc3ncnc(C4CC4)c3CC2)c1`: 6.72%; for `Cc1noc(C)c1CN1C[C@H](C)[C@]2(CCN(Cc3cccnc3)C2=O)C1`: 13.7%. For the molecule `CCN(CC(=O)Nc1cc(Cl)ccc1C)C(=O)c1cnccn1`, the INHIBITION stood at -25.9%.
